The source of these data is ChEMBL document CHEMBL4513216, “Probing the Open Global Health Chemical Diversity Library for Multistage-Active Starting Points for Next-Generation Antimalarials” (ACS Infect Dis, 2020).

Molecules are shown by their SMILES. About 8,600 (12%) of roughly 69,000 compounds showed an effect of 50% or more. This is one part of a sample in which strong results are shown more often than they occur.

The test system of this experiment is Plasmodium berghei. Briefly: Screen against P. berghei liver stage (PbLuc), transformed with Luciferase, at 10uM. Format: functional, HepG2. The conditions noted are these: tested at 10 uM.
With `Cc1ccc(C2CCCCCN2Cc2cn(C)nc2C)s1` (centres undefined), the INHIBITION was 27.6%. For `COc1c(Br)c(C(=O)NC2CC2)nn1C` the value was 33.3%; for `O=C(NCCC1CCCCO1)c1coc(COc2ccc(F)cc2)n1` (centres undefined), 77.8%; for `CCN(C(=O)CCOC)C(c1ccc(Cl)cc1)c1ccccn1` (centres undefined), 58.8%. `CNC(=O)c1cc2c(nc1NCC(C)C)CCN(CCOC)CC2`: the INHIBITION is 21.1%.

As to `Cc1nccn1CC(=O)N1CC(Cc2nccc3ccn(C)c23)C1`, the INHIBITION is on record as 34%.

For `Cc1nc2c(c(NCC(c3cccnc3)N3CCOCC3)n1)CCNC2` (centres undefined), the INHIBITION stood at 18.2%. Then `CN(CC(=O)N(C)C1CCCCC1)Cc1nc2ccccc2c(=O)[nH]1`, with 44.7%. `COCCCN(Cc1ccccn1)S(=O)(=O)Cc1ccccc1`: the INHIBITION was determined as 46.1%.

`CCNc1ncc(CN(CCN(C)C)Cc2ccc(C)s2)cn1`: the INHIBITION is recorded as 35%.

For `CSCCCNC(=O)c1coc(Cn2cnc3ccccc32)n1`, the INHIBITION was 25.1%. For `Cc1cc(N2CCC(O)(C(=O)O)CC2)nc2ccccc12` the value was 32.2%; for `CN1CCC(Cc2cnc3ccccc3c2)C1` (centres undefined), 45.2%. Regarding `COCCc1nc(-c2cnn3c(C)cc(C)nc23)no1`, the INHIBITION amounted to 34.6%. For `COc1ccc(C2CCCN2C(=O)c2ccnc(NC3CC3)c2)cc1` (centres undefined) the value was -59.3%; for `O=C(C1CCC1)N1CCC(C2CCN(Cc3ccc(Cl)cc3)C2)CC1` (centres undefined), 55.6%. For `CCc1c(C(=O)Nc2ccc(F)c(C(=O)NC)c2)cnn1CC(C)C` the value was 30.9%; for `O=C(c1ccc(N2CCCC2)nc1)N1CCCC(n2cncn2)C1` (centres undefined), -29.5%; for `CCOCC1CC2(CCN(C(=O)c3ncccn3)CC2)CO1` (centres undefined), 33.4%. Then `CSc1nccn1-c1cccc(C(=O)NCC(F)(F)F)c1`, with 18.2%; and `COc1ccc(C(=O)NCC(c2cccn2C)N2CCCC2)cc1OC` (centres undefined), with 52.4%; and `COCC(=O)N1CCn2c(Cn3cncn3)cnc2C1C` (centres undefined), with 36.2%.

With `N#Cc1cnn(-c2ccc(C(=O)N(C3CCCCC3)C3CC3)cc2)c1N`, the INHIBITION is reported as 17.5%. For `CC(C)(C)CC(=O)N1[C@@H](c2ccco2)[C@@H](CO)C[C@]12CCCCNC2=O` the value was 22.2%; for `COc1ccccc1OCCCc1cc(C)nc(N)n1`, -16.7%.

Turning to `Cc1ccc(C(=O)N(C)CCNS(C)(=O)=O)cc1Br`, the INHIBITION was 23.9%. Then `O=C1CC(NS(=O)(=O)c2ccc(Cl)cc2)CN1` (centres undefined), with 45.5%; and `CN1CCN(C2CCN(c3cnc4ccccc4n3)CC2)C1=O`, with 76.5%; and `CC(C)CC(=O)N1Cc2ccccc2CC1C(=O)Nc1nccs1` (centres undefined), with 31.6%. Then `CCc1c(C(=O)N2CCOC(C)(C)C2)cnn1-c1ccccn1`, with 4.95%. Then `CCc1noc(CS(=O)(=O)C(C)c2nc(C3CC3)no2)n1` (centres undefined), with 51.5%. Regarding `CN(C(=O)CN1CCc2nn(C)c(=O)cc2C1)c1nccs1`, the INHIBITION is 29%. For `C1CCC(c2nnc3sc(C4CCOC4)nn23)C1` (centres undefined) the value was 16.7%; for `O=C1CCC2(CCN(Cc3ncccn3)CC2)CN1CCCO`, -33.5%; for `COc1ncc(C(=O)N(Cc2cnn(C)c2)C(C)C)cn1`, 22%. As to `NC1(C(=O)NCC2CCCN(Cc3cccc4nonc34)C2)CCC1` (centres undefined), the INHIBITION was found to be 62.8%. Then `CC(=O)Nc1nc(CS(=O)(=O)CCCc2ccccc2)cs1`, with -25.2%; and `CCN1CCC2(CC1)CC(NC(=O)NC)c1cc(C)ccc12` (centres undefined), with -25%; and `N#CCCCS(=O)(=O)N1CCC(CSc2ccccc2)C1` (centres undefined), with -18.7%. Take `CC(=O)N1CCCC1c1nc(C)no1` (centres undefined): the INHIBITION is 7.05%. As to `Cc1cc(C)c(CNC(=O)NCC(O)c2ccccc2)c(=O)[nH]1` (centres undefined), the INHIBITION is 15.5%. For `COc1nn(C)cc1C(=O)NCC1(O)CCc2ccccc2C1` (centres undefined) the value was 36.5%; for `CCc1c(C)nc2cc(C3CCN(Cc4ccc(F)cc4)C3)nn2c1O` (centres undefined), 66.5%. Then `COc1ccc(C(C)NC(=O)C2CCN(S(C)(=O)=O)CC2)cc1C` (centres undefined), with 68.1%; and `CN(C1CCN(C(=O)NCCc2ccc(F)cc2F)CC1)S(C)(=O)=O`, with 39.7%; and `COc1cc(CNC(C)Cn2cccn2)cc(OC)c1` (centres undefined), with 25.1%.

On to `C[C@]1(O)CN(CCO)CC[C@@H]1Oc1cccc(F)c1`, for which the INHIBITION turned out to be 59%. For `COc1ccccc1C(C)(C)NC(=O)NC1CCC(O)CC1` (centres undefined) the value was -30.3%; for `Cc1ccc(N2CCC3(CC2)COCCN(c2nccs2)C3)nn1`, 6.72%; for `CC(C)(C)CNCC1(O)CCCN(Cc2ccccc2F)C1=O` (centres undefined), 7.17%. For `Cc1ccc(CN2CC(C(=O)Nc3ccccc3)C3(CCOCC3)C2)s1` (centres undefined) the value was 45.8%; for `CC(=O)N1CCC(n2nccc2-c2cnc(N(C)CCO)nc2)CC1`, 11.5%; for `COc1ccc(C)cc1C(C)NCc1cccn1C` (centres undefined), -40.7%. Then `O=S(=O)(C1CC1)N1C[C@H]2CCC[C@@]2(COCc2ccccn2)C1`, with 43.9%.
